The text below walks through data of PubChem BioAssay AID624125 (The Scripps Research Institute Molecular Screening Center, 2012).

Several values for one entry are separate records, joined by “and”; a condition that tells them apart may be missing. Equal entries are not always repeated. Among all 360,000 compounds or so, about 2,600 (0.72%) were called active.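 The calls were made as follows: active = inhibition above its plate's cutoff, the mean inhibition of sample wells plus 3 SD (cut at about 27% in these data); inactive = the rest.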 For the sample, actives were picked, then their nearest neighbours and some compounds at random. Some compounds were tested as several samples or in several runs, with calls that do not always agree.

The target of the assay is Muscarinic acetylcholine receptor M4 (Homo sapiens) (UniProt P08173). Nature of the assay: human M4 muscarinic receptor antagonists, primary screen, CHO cells, Fluo-8 calcium fluorescence (AID 624125).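 Also: 0% = acetylcholine EC80 with DMSO and 100% = DMSO without agonist.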 Particulars: CHO-hM4 cells, ACh EC80, Fluo-8 calcium fluorescence; at 3 µM; stronger effect = higher value.
Muscarinic acetylcholine receptor M4 (Homo sapiens), sequence (P08173 whole entry, looked up): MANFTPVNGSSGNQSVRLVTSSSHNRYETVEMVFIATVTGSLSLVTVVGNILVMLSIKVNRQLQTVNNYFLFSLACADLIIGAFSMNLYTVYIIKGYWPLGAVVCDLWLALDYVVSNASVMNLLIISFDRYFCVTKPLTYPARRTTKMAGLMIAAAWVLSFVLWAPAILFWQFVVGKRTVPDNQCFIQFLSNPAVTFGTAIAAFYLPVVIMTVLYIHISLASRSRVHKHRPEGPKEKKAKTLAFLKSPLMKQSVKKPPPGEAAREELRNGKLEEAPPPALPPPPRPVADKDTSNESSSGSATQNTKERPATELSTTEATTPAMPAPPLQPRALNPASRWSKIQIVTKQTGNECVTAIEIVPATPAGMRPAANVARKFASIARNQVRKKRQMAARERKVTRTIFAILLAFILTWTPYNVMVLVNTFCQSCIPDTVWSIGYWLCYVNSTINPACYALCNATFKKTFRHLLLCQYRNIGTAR
Usually inhibition stands for the relative decrease from the control value, in per cent. For the compound `CCc1nc2c(OCc3ccccc3)cccn2c1N(C)C(=O)c1ccco1`, the inhibition is 8.33% (inactive).
`CCOc1ccc(CN2CCN(Cc3ccc(C)o3)CC2CCO)cc1` (centres undefined): the inhibition is 1.46% (inactive).
The same measure for `Cc1ccccc1C(OCC(O)CN1CCCCC1CCO)c1ccccc1` (centres undefined): 8.86% (inactive); for `Cn1c(-c2ccc(C(=O)c3ccccc3)s2)nc2ccccc21`: 1.58% (inactive).
The same measure for `COc1ccc(S(=O)(=O)/N=C2\C=C(NS(=O)(=O)c3ccccc3)C(=O)c3ccccc32)cc1`: 27.9% (active).
Next, `COc1ccc(S(=O)(=O)NC2(C(F)(F)F)N=C3SCCN3C2=O)cc1` (centres undefined): -9.21% (inactive).
For the compound `OCCC1CN(Cc2ccc3nsnc3c2)CCN1C1CCCC1` (centres undefined), the inhibition was 47.5% (active).
The same measure for `CCCCNC(=O)CSc1nc2ccc(NC(=O)CSc3nnc(N)s3)cc2s1`: 4.39% (inactive).
Next, `CCNS(=O)(=O)c1ccc(NC(=O)c2cncc(Br)c2)cc1`: -2.17% (inactive).
For `CC(C)NC(=O)C1(C)CCCCN1Cc1cccc(C(F)(F)F)c1` (centres undefined), the inhibition was -7.19% (inactive).
Next, `CN(C)CCOC(=O)C(c1ccccc1)C1(O)CCCC1` (centres undefined): 98% (active); `C=C(C)CNC(=S)Nc1ccc(S(=O)(=O)Nc2cnc3ccccc3n2)cc1`: 2.87% (inactive).
Take `CN(Cc1cc2cc(F)ccc2[nH]1)Cc1nc(-c2cnccn2)no1`: the inhibition is -8.36% (inactive).
Next, `CN(C)CCCNC(=O)c1cc(C(=O)Cc2ccc(Cl)cc2)c[nH]1`: -5.01% (inactive); `Cc1ccc(C)c(N2CCN(C(=O)CCCCCn3c(=S)[nH]c4ccc(N5CCOCC5)cc4c3=O)CC2)c1`: 33.6% (active).
The same measure for `COc1ccc(S(=O)(=O)N2CCN(c3cnccn3)CC2)cc1`: 5.44% (inactive); for `COc1cccc(CNC(=O)CCC2CCCN(C(=O)c3cc(C)[nH]n3)C2)c1` (centres undefined): -0.4% (inactive).
The same measure for `CCCC(=O)N1CCC1(C)C(=O)Nc1ccc(-n2cncn2)cc1` (centres undefined): -7.42% (inactive).
With `O=C(O)CC12CC3CC(C1)CC(n1ncc(NCc4ccc(F)cc4)c(Cl)c1=O)(C3)C2`, the inhibition is 4.05% (inactive).
Next, `CCC(CC)C(C(=O)NC1CCCC1)N1CCN(c2cc(C)nc3ccccc23)CC1` (centres undefined): -16.6% (inactive); `COc1cc(OC)cc(-c2nnc(SCC(=O)Nc3ccc(C(=O)O)cc3)s2)c1`: 3.22% (inactive); `CCCCCCCCn1c2c(c(=N)c3c1CCC3)CCCC2`: 36.8% (active).
With `COc1ccc(OC)c(/C=N/NC(=O)c2ccc[n+](CC(=O)c3ccccc3)c2)c1`, the inhibition was -5.54% (inactive).
Next, `O=C(Nc1ccc(F)cc1)C1CCN(C(=O)c2ccc([N+](=O)[O-])cc2)CC1`: -7.19% (inactive); `O=c1[nH]c2ccccc2n1C1CCN(CCOc2ccccc2)CC1`: -13.4% (inactive); `CCOCCCNC(=O)C(NC(=O)c1ccc(=O)[nH]c1)c1ccc(C)cc1` (centres undefined): -5.59% (inactive).
Next, `CCN(CC)Cc1nc2sc(C)c(C)c2c(=O)[nH]1`: 34.7% (active); `COC(=O)c1cccc(-n2[nH]nnc2=S)c1`: 2.86% (inactive).
Next, `COC(=O)c1ccccc1NC(=O)CN(Cc1ccc(Cl)cc1)S(C)(=O)=O`: 1.99% (inactive); `CCCOc1ccc(F)cc1-c1cc(C(=O)Nc2ccc(F)c(Cl)c2)[nH]n1`: 28% (active); `O=C1CC[C@@H](C(=O)N2CSC[C@@H]2C(=O)Nc2ccc(C(F)(F)F)cc2)N1`: -9.06% (inactive).
With `CC(C)c1ccc(OCC(O)Cn2cnc3ccccc32)cc1` (centres undefined), the inhibition is 32% (active).
Consider `CCN(CC(=O)Nc1ccc(OC)cc1)C(=O)c1ccc(=O)n(Cc2ccccc2)n1`, for which the inhibition is 6.9% (inactive).
Take `CC(C)[C@@H]1COC(c2cccc(C3=N[C@H](C(C)C)CO3)c2)=N1`: the inhibition is 7.38% (inactive).
The same measure for `CCN(CC)CCCC(C)n1c2nc(=O)[nH]c(=O)c-2nc2cc(Cl)ccc21` (centres undefined): 38.6% (active); for `C=CCOC(=O)C1=C(C)N=C2SCCC(=O)N2C1/C=C/c1ccccc1OC` (centres undefined): 1.49% (inactive); for `O=CNc1cc(-c2ccc(C(=O)N3CCOCC3)cc2)cn2c(-c3ccc(F)cc3)cnc12`: 0.14% (inactive).
The same measure for `COC(=O)[C@@]12CCCN1[C@H](c1ccc(-c3ccc(F)cc3)c(OC)c1)[C@H]1C(=O)N(C)C(=O)[C@H]12`: 0.47% (inactive); for `COC(=O)c1cc(N2CCNCC2)nc2ccccc12`: 6.45% (inactive); for `O=[N+]([O-])c1cc(S(=O)(=O)CCCN2CCOCC2)ccc1F`: -17.3% (inactive).
The same measure for `COC(=O)c1ccc(CN2CCC(CO)(Cc3ccc(OC)cc3)CC2)cc1`: 31.7% (active).
Take `O=C(CNS(=O)(=O)c1ccc2c(c1)OCCCO2)N1CCN(c2ccc(F)cc2)CC1`: the inhibition was -7.25% (inactive).
The same measure for `CCC(Sc1nncn1C)C(=O)Nc1nnc(-c2ccc(Cl)cc2)s1` (centres undefined): -32.3% (inactive); for `CC[C@@H]1Cc2cc(O)ccc2C2=C1c1ccc(O)cc1C[C@H]2CC`: 72.5% (active).
Consider `COc1ccc(CN2CC(C(=O)NCCc3ccc(Cl)cc3)CC2=O)cc1` (centres undefined), for which the inhibition is -3.66% (inactive).
Next, `CCCCNc1c(-c2cccc(Sc3ccc(OC)cc3)c2)nc2ccccn12`: 48.5% (active); `CN(CCN1CCOCC1)Cc1nc(-c2ccc3c(c2)OCO3)no1`: 8.12% (inactive); `COc1ccc(CCN2C(=O)N(c3ccc(OC)cc3)C(=O)C2CC(=O)Nc2ccc(OC)cc2)cc1` (centres undefined): -16.8% (inactive).
Turning to `COc1ccccc1CNC(=O)c1ccc(Cl)c(S(=O)(=O)N2CCCC2)c1`, the inhibition is -5.41% (inactive).
Next, `CCCCN(CC(=O)Nc1cccc(S(=O)(=O)N2CCCC2)c1)Cc1nc2ccccc2c(=O)[nH]1`: 15.9% (inactive).
The same measure for `COc1cc(C(=O)NCc2ccc(-n3cccc3)cc2)cc(OC)c1OC`: 9.05% (inactive); for `COC(=O)c1cc(NC(=O)CN2CCN(C(C)=O)CC2)cc(C(=O)OC)c1`: 1.81% (inactive); for `CCNC(=S)N(CCN(CC)CC)Cc1cc2cc3c(cc2[nH]c1=O)OCO3`: 1.79% (inactive).
The same measure for `CC(C)(C)NC(=O)COc1ccc(CNc2ccc3[nH]c(=O)[nH]c3c2)cc1`: -1.92% (inactive).
For `Cc1sc2ncnc(N3CCC(C(=O)Nc4ccc(F)cc4Cl)CC3)c2c1C`, the inhibition was 46.6% (active).
Next, `COc1ccc(CN2CCN(Cc3cn(C)nc3-c3ccccc3)CC2CCO)c(C)c1C` (centres undefined): -2.82% (inactive); `CC(C)=CCCC1(C)C=Cc2c(ccc3c2[nH]c2cc(O)c(C)cc23)O1` (centres undefined): -7.94% (inactive).
Regarding `Fc1ccccc1CNC(=S)Nc1ccc(Cl)cc1`, the inhibition is 4.18% (inactive).
For the compound `Cc1cccc(C)c1Nc1nnc(SCC(=O)NCCCN2CCCC2=O)s1`, the inhibition is -0.57% (inactive).
The same measure for `CC(=O)N(CC1CCCO1)C1(C(=O)NC2CCCC2)CCCCC1` (centres undefined): -5.29% (inactive); for `CC1(C)C[C@H]2C3=CCC4[C@@]5(C)CC[C@H](O)[C@](C)(CO)C5CC[C@@]4(C)[C@]3(C)C[C@@H](O)[C@@]2(CO)[C@@H](O)[C@@H]1O` (some centres undefined): -13.3% (inactive).
The same measure for `CCNS(=O)(=O)c1ccc(NC(=O)Nc2cccc(C(F)(F)F)c2)cc1`: 30.8% (active); for `Cn1c(=O)c2c(SCC(=O)NCC3CCCO3)nc(CC(C)(C)C)nc2n(C)c1=O` (centres undefined): 2.72% (inactive); for `OC(c1ccccc1)(c1ccccc1)C1CCN(CCCOc2ccccc2)CC1`: 91.6% (active).
With `CCCN(CCc1ccccc1)C1CCc2c(O)cccc2C1` (centres undefined), the inhibition was 50.8% (active).
In the case of `O=C1C2(c3ccccc3)CN(CCCO)CC1(c1ccccc1)CN(CCCO)C2`, the inhibition is 4.09% (inactive).
On to `C=C(C)c1cccc(C(C)(C)NC(=O)N2CCN(c3ncccn3)CC2)c1`, for which the inhibition was 6.08% (inactive).
As to `CC(C)(C)N(CC#CCC(O)(c1ccccc1)C1CCCC1)CCO` (centres undefined), the inhibition is 31.3% (active).
The same measure for `O=C(OCc1nnc(-c2ccccc2)o1)c1ccc2c(c1)C(=O)N(CCc1ccccc1)C2=O`: -2.43% (inactive); for `CC1Cc2[nH][nH]c(=O)c2C(C2CCCC2)O1` (centres undefined): 3.85% (inactive).
With `Cn1cnnc1Sc1ccc(CN2CCN(C3CCCC3)C(CCO)C2)o1` (centres undefined), the inhibition is 42.6% (active).
Next, `CCOc1ccc(S(=O)(=O)N(CC(=O)NCC(F)(F)F)Cc2ccco2)cc1`: -2.55% (inactive).
The same measure for `CN(C(=O)CN1C(=O)/C(=C/c2ccc(Cl)cc2)SC1=S)C1CCS(=O)(=O)C1` (centres undefined): -3.95% (inactive); for `COC(=O)c1ccc(CNC(=O)c2ccc(S(=O)(=O)N3CCCCCC3)cc2)cc1`: 5.81% (inactive).
The same measure for `O=C(N[C@@H](Cc1ccccc1)C(=O)OCc1ccccc1)c1nc[nH]c1C(=O)N[C@@H](Cc1ccccc1)C(=O)OCc1ccccc1`: 2.96% (inactive).
`CCOC(=O)c1cnc(Nc2nc3ccccc3o2)nc1CSC(=S)N1CCCCC1`: the inhibition is -1.75% (inactive).
The same measure for `Cc1ccc(NC(=O)C(C)OC(=O)C2CC3CCCC(C2)C3=O)cc1S(=O)(=O)N1CCOCC1` (centres undefined): -3.85% (inactive); for `COC(=O)c1c(C)oc(C)c1S(=O)(=O)NCc1ccc(Cl)cc1`: 12.7% (inactive).
The same measure for `C=CCC1(CC=C)CCCN1C(=O)c1cc(COc2ccc(-n3cncn3)cc2)on1`: 28.6% (active).
Next, `C=CCn1cc(Cl)cc(C(=O)Nc2ccccc2)c1=O`: 1.16% (inactive); `COc1cc(NC(=O)COC(=O)CSc2ccc3ccccc3c2)c(C)cc1[N+](=O)[O-]`: -8.64% (inactive); `OC[C@@H]1CN(Cc2ccc(-c3ccccc3)cc2)C[C@H](n2cnc3c(NC4CCCC4)ncnc32)O1`: 19.1% (inactive).
Turning to `CCC(C)[C@H](NC(=O)N1CCn2c1nc1ccccc12)C(=O)NCc1ccc(OC)cc1` (some centres undefined), the inhibition is -15.9% (inactive).
Next, `COc1ccc(N2CCN(C(=O)c3cn(C)c4ccc(S(=O)(=O)N5CCOCC5)cc4c3=O)CC2)cc1`: -12.4% (inactive).
Next, `CN(CCc1ccccn1)C(=O)c1ccc(OC2CCN(Cc3ccccn3)CC2)cc1`: 10.3% (inactive).
The same measure for `CCC1CCC/C1=N\NC(=O)c1ccc(Cl)cc1` (centres undefined): 6.05% (inactive); for `CO/N=C(\C(=O)N[C@@H]1C(=O)N2C(C(=O)O)=C(COC(C)=O)CS[C@H]12)c1csc(N)n1` (stereo in doubt): -6.4% (inactive) and 79.2% (active) and 82.7% (active).
Take `Cc1ccc2c(c1)N(CC(=O)N(Cc1ccccn1)Cc1ccco1)C(=O)C(C(C)C)O2` (centres undefined): the inhibition is -6.51% (inactive).
The same measure for `Cc1sc2ncnc(N3CCC(C(=O)Nc4nc5ccc(Cl)cc5s4)CC3)c2c1C`: -9.33% (inactive).
